Compound activity (PubChem BioAssay)
This is a sample that favours compounds with a hit; in the whole collection about 2.4% have one here.
Cruzain inh Det: blocks cruzain activity in presence of Triton detergent. P25779. purified cruzain, Z-FR-AMC fluorescence, 0.01% Triton. Potency, µM, for the others: max response, negative = inhibition, most hits filed as inhibitors. 0.43% of 200,000 active;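 further: plate controls were neutral wells for no effect and buffer without enzyme for full effect; nearly all actives have a fitted effect of over 40% in size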
Target sequence (P25779 123-467 limits assumed): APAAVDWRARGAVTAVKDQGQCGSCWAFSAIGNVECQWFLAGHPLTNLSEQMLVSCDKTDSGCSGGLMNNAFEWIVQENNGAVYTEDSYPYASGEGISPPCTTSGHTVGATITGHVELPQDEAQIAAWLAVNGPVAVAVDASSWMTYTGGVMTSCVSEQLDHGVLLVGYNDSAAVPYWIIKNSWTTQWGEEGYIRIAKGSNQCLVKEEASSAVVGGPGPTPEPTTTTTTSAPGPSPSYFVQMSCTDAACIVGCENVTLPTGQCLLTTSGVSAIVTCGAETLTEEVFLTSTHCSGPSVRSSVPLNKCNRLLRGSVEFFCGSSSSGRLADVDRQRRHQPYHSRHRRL
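Detergent-containing run (0.01% Triton X-100) in acetate buffer pH 5.5 with 5 mM DTT: enzyme at 1.5 nM final, 15 min compound preincubation at room temperature, then 2 uM Z-FR-AMC substrate. Activity taken as 60 s fluorescence increase at 360/450 nm.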
Cruzain inh noDet: cruzain (T. cruzi) inhibition without detergent. Potency, µM, inactives show max response, negative = inhibition, actives largely listed as inhibitors. P25779. 2.3% of 200,000 active. purified cruzain, Z-FR-AMC fluorescence, no detergent;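 further: plate controls were enzyme without inhibitor for no effect and buffer without enzyme for full effect; nearly all actives have a fitted effect of over 40% in size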
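Detergent-free condition (0.00005% Triton X-100) in acetate buffer pH 5.5 with DTT. 1.5 nM enzyme and compound were pre-mixed 15 min, then 2 uM Z-FR-AMC substrate added; reaction progress from fluorescence change between first and third reads (60 s).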
The depositor's hits bear a star; u = inconclusive; ! = a repeat was not active. The call rests on the fitted dose curve; in most records, active means well fitted curve in the direction sought with a large enough effect; inconclusive means small, poorly fitted or top-dose-only effect, or another doubt; inactive means no such curve, though single readings can be large; an effect the other way counts as inactive or inconclusive. Potency means the concentration at half of the fitted maximal effect.

SMILES	Cruzain inh Det	Cruzain inh noDet
O=C1C=C(Nc2ccc(Cl)cc2)C(=O)N1c1ccc(Cl)cc1	1%	6.3µM*
Cc1ccc2cccc(NC(=O)COc3ccccc3[N+](=O)[O-])c2n1	-4%	19%
COc1ccc(NC(=O)CSc2nc3c(c(=O)n2-c2ccccc2OC)SCC3)cc1	-3%	-8%
CCc1ccc(NC(=O)CSc2nnc(COc3ccc4c(c3)CCCC4)o2)cc1	5%	16µM*
Cc1ccc(C(=N)c2ccccc2Cc2cccc3ccccc23)c2ccccc12	1%	u
Cc1ccc(-c2cc3nc(-c4ccccc4)cc(N4CCOCC4)n3n2)cc1	-7%	u
Cc1nc(NC(=O)c2ccccc2)sc1-c1csc(NCc2ccco2)n1	5%	16µM*
CC(C)(C)c1c2c(c(C(C)(C)C)c3c1OCN(Cc1ccccc1)C3)OCN(Cc1ccccc1)C2	3%	4%
Cc1cccc(-c2noc(CNC(=O)c3ccccc3Br)n2)c1	-7%	-2%
COc1ccc(/C=C2\SC(=O)N=C2N)cc1	0%	32µM*
c1ccc2c(c1)nc(N1CCOCC1)c1nnnn12	-1%	-12%
O=C(CO/N=C/c1cccc([N+](=O)[O-])c1)NC1CCCCCC1	-1%	4%
COc1ccc(OC)c(-c2csc(-c3c(N)c(C(=O)c4ccc(Cl)cc4)n4ccccc34)n2)c1	-1%	-22%
COc1ccc(CCNC(=O)CCc2c(C)nc3cc(-c4ccccc4OC)nn3c2C)c(OC)c1	-9%	u
O=c1n(Cc2ccc(Cl)cc2)c2sc3c(c2c2ncnn12)CCCC3	-13%	25µM*
CCC1CCCCN1C(=O)Cn1c(=O)oc2cc(S(=O)(=O)N3CCCCC3)ccc21 (stereo unspecified)	1%	4%
Cc1cc(C)cc(NS(=O)(=O)c2ccc(-c3cc(C)no3)cc2)c1	-12%	-1%
N#C/C(=C\c1ccc(-c2cccc(Cl)c2)o1)C(=O)Nc1cccc2cccnc12	0%	3.2µM*
Cc1nc(SCC(=O)c2cc3ccccc3oc2=O)c(C#N)c(C)c1C(=O)Nc1ccccc1	-6%	13µM*
O=C(Nc1ccccc1)C(=O)c1cn(CC(=O)N2CCCCC2)c2ccccc12	-9%	-20%
CCCN1C(=O)/C(=C\C=C2/C=CN(CC)c3ccccc32)SC1=S	-6%	-8%
CC(=O)Nc1nc(C)c(-c2csc(Nc3ccc(O)cc3)n2)s1	-28%	13µM*
Cc1cc(C(=O)Cn2nc(C(=O)O)c3ccccc3c2=O)c(C)n1-c1ccc(F)cc1	-9%	25µM*
O=C(NC(=S)Nc1cc(Cl)ccc1N1CCOCC1)c1ccc(-c2cccc(Cl)c2)o1	5%	7.9µM*
CC1(C)C(C=C(Cl)Cl)C1C(=O)Nc1ccc([N+](=O)[O-])cc1 (stereo unspecified)	13µM*	10µM*
SMILES	Cruzain inh Det	Cruzain inh noDet
Cc1nc2sc(C)c(C)n2c(=O)c1S(=O)(=O)N1CCN(c2ccccc2F)CC1	-3%	6%
COc1ccc(NC(=O)C(Cc2ccccc2)NS(=O)(=O)c2ccc(Br)s2)cc1OC (stereo unspecified)	-5%	-3%
NC(N)=Nc1nc(CSCC/C(N)=N/S(N)(=O)=O)cs1	-14%	10µM*!
O=C(Cc1ccccc1)NCCC1=CCCCC1	1%	-9%
CC(=O)c1ccc(NC(=O)C(=O)c2cn(CC(=O)N3CCCCC3)c3ccccc23)cc1	3%	10µM*
O=C1NC(=O)/C(=C/c2ccccc2Oc2ccc(Cl)cc2)S1	2%	20µM*
O=C(O)CCn1cnc2onc(-c3ccccc3Cl)c2c1=O	-2%	-15%
CC1=C(SCCC#N)S/C(=C2\SC(C)=C(SCCC#N)S2)S1	-13%	25µM*
COc1ccc(C2/C=C\CN(C(=O)OCC3c4ccccc4-c4ccccc43)CC(=O)N2Cc2cccc(F)c2)cc1 (stereo unspecified)	-2%	25µM*
O=C(C1=C[C@@H]2[C@H]3C(=O)N(c4ccc(Cl)cc4)C(=O)[C@H]3[C@@H](C(=O)c3ccc(Cl)cc3)N2C=C1)c1ccccc1	-6%	7.9µM*
COc1ccc(C(=O)NCC(=O)N=Nc2c(O)n(Cc3ccccc3)c3ccccc23)cc1OC	-6%	13%
CC(C)(C)c1ccc(C(=O)Nc2onc3c2CCCC3)cc1	-9%	-1%
CNC(=S)N/N=C/c1cn(CCOc2ccccc2OC)c2ccccc12	-23%	32µM*
COc1ccc(CNc2ccccc2)cc1Br	-6%	-9%
COc1ccc(/C=C/C2=C[C@]3(C)C[C@]2(C)[C@H](c2ccc(OC)cc2)CC3=O)cc1	6%	15%
COC(=O)C1(C(=O)OC)C[C@@H]2CON=C2[C@H]1c1ccccc1	-1%	7%
COc1ccc(-n2nc(C(=O)N3CCN(c4cccc(C)c4C)CC3)c3c4ccccc4n(C)c3c2=O)cc1	2%	-8%
Cc1cccc(C(=O)N/N=C/c2ccncc2)c1	0%	4%
Cc1cccc(C(=O)Nc2sc3c(c2C#N)CCCCC3)c1	3%	u
c1cc(CNc2ccc3c(c2)OCO3)ccn1	-6%	-12%
CCCCC(CC)CNC(=O)c1ccc2c(=O)n(CCOC)c(=O)[nH]c2c1 (stereo unspecified)	5%	3%
O=C(NC1CCCCCC1)c1ccc2c(c1)sc1nc(-c3ccc(F)cc3)cn12	-5%	-10%
C=CCn1c(C)cc(-c2csc(N)n2)c1C	-5%	u
CCCOc1ccccc1-c1nc(SCC(=O)c2ccccc2)n[nH]1	-6%	-17%
CC(C)CCNS(=O)(=O)c1ccc(N2CCCCS2(=O)=O)cc1	0%	-4%
SMILES	Cruzain inh Det	Cruzain inh noDet
CC1=CC(C)(C)n2c(O)c(C3=NC(=S)NC3=O)c3cc(OC(=O)c4cccc5ccccc45)cc1c32	1%	3.2µM*
CCC(C)Sc1oc(-c2ccco2)nc1S(=O)(=O)c1ccc(Cl)cc1 (stereo unspecified)	-20%	3%
Cc1cccc(Cc2cnc(NC(=O)CN3C(=O)/C(=C/c4ccccc4)SC3=S)s2)c1	-5%	u
O=C(COc1ccc(F)cc1)NCc1ccc2c(c1)CCN2C(=O)c1ccc(F)cc1	-4%	2%
COc1ccc(Cl)cc1NC(=O)Cc1ccc(NC(=O)N2CCCCc3ccccc32)cc1	-3%	1%
CCn1c2ccccc2c2cc(/C=N/n3c(C)nnc3C)ccc21	-16%	u
CCOc1ccc(OCC)c(NC(=O)C(NS(=O)(=O)c2ccc(Br)s2)c2ccccc2)c1 (stereo unspecified)	-1%	10µM*
Cc1cc2ccccc2nc1SCC(=O)Nc1nc(-c2ccccc2)cs1	4%	7.9µM*
C=CCn1c(-c2oc3nc(-c4ccccc4)cc(-c4ccccc4)c3c2N)n[nH]c1=S	-11%	25µM*
CCCN(CCC)C(=O)Cn1c(=O)n(-c2ccc(CC)cc2)c(=O)c2ccc(C(=O)NCCc3ccccc3)cc21	-1%	0%
COc1ccc(-c2csc(N3C(=O)C4C5c6ccccc6C(c6ccccc65)C4C3=O)n2)cc1 (stereo unspecified)	0%	16µM*
Cc1cc(Cl)ccc1OCC(=O)N1CCC(c2nc3ccccc3o2)CC1	-10%	u
COc1cccc(C2CC(c3cccs3)=NN2C(=O)CSc2nc3c(cnn3-c3ccc(F)cc3)c(=O)[nH]2)c1OC (stereo unspecified)	3.5µM*	u
COc1ccc(/C=N/N2CCN(C3c4ccccc4-c4ccccc43)CC2)cc1O	-4%	15%
COc1ccc(C)c2sc(N(Cc3cccnc3)C(=O)CCc3ccccc3)nc12	-2%	24%
O=C(NCCNC(=O)c1ccco1)c1cccc(F)c1	0%	2%
O=C(CCC(=O)OCC(=O)c1ccc(Cl)cc1)NC1CCCCC1	-7%	-8%
COc1ccc(N2CCN(S(=O)(=O)c3cccc(C(F)(F)F)c3)CC2)cc1	2%	-2%
